The source made the active and inactive calls. Unless noted, no rule for the calls is given here.
Experiments:
[1] = resazurin metabolic signal in HepG2 cells – cell-based, resazurin fluorescence, 24 h, PK04 Diversity Set, profiling panel (AID 1172); settings: HepG2 viability, higher = more signal
[2] = budding yeast growth changes without added modifier – OD600, strain BY4716, 24 h, basal condition, primary screen (AID 1173); settings: S. cerevisiae BY4716 growth, OD600, 24 h; higher = more signal, called active from +8 up or from −8 down
[3] = viability profiling in MM1S myeloma cells – cell-based, resazurin fluorescence, basal, 24 h, PK04 Diversity Set, profiling panel (AID 1174); settings: higher = more signal, called active from +8 up or from −8 down;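 also: MM1S multiple myeloma cell line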
[4] = target: Dihydroorotate dehydrogenase (quinone), mitochondrial (Plasmodium falciparum (isolate 3D7)) (UniProt Q08210); assay: inhibition of P. falciparum DHODH – biochemical, C-terminal His tag, absorbance 600 nm, primary screen (AID 1175); settings: PfDHODH enzyme, DCIP absorbance 600 nm; higher = more signal, called active from +8 up or from −8 down;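 also: recombinant parasite enzyme with a five histidine tag at its C terminus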
[5] = inhibition of PAO1 biofilm formation – strain PAO1, LB-PBS medium, absorbance 600 nm, primary screen (AID 1176); settings: P. aeruginosa PAO1 growth/biofilm, A600, 12 h; higher = more signal
[6] = growth modulation of vineyard yeast isolate – strain RM11-1a, OD600, basal, 24 h, primary screen (AID 1177);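 also: cultures grown under basal conditions with no added stressor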; settings: S. cerevisiae RM11-1a growth, OD600, 24 h; higher = more signal, called active from +8 up or from −8 down
[7] = growth of efflux-deficient E. coli DRC39 – strain DRC39, OD650, 24 h, E. coli filamentation inducers, primary screen (AID 1178);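 also: growth measured as culture turbidity by optical density at 650 nm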; settings: E. coli DRC39 acrAB, higher = more signal, called active from +8 up or from −8 down
[8] = growth of efflux-deficient E. coli DRC39 – strain DRC39, OD650, 48 h, E. coli filamentation inducers, primary screen (AID 1179);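 also: screen aims at cell division blockers that make cells filament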; settings: E. coli DRC39 delta-acrAB growth, higher = more signal, called active from +8 up or from −8 down
[9] = viability profiling in RPMI8226 myeloma cells – cell-based, resazurin fluorescence, basal, 24 h, PK04 Diversity Set, profiling panel (AID 1180); settings: higher = more signal;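 also: RPMI8826 multiple myeloma cell line at 5000 cells per well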
[10] = target: E3 ubiquitin-protein ligase XIAP (Homo sapiens) (UniProt P98170); assay: small molecules binding XIAP protein – biophysical, small-molecule microarray, fluorescence 635 nm, primary screen (AID 1181); settings: higher = more signal;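 also: score merges 667 nm emission and signal to noise over triplicate slides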
[11] = tested on: XIP peptide (Xip251-270) binding; assay: XIP fragment 251-270 binding compounds – biochemical, small-molecule microarray, fluorescence 635/667 nm, 0.1 µg/mL protein, primary screen (AID 1182); settings: fluorescent protein binding, 635 nm, higher = more signal, called active from +8 up or from −8 down
XIP peptide (Xip251-270) = assay: compounds binding XIP fragment 251-270 – biochemical, small-molecule microarray, fluorescence 635/667 nm, 0.5 µg/mL protein, primary screen (AID 1183); settings: fluorescence 635 nm, higher = more signal
[12] = blood-stage malaria parasite viability loss – strain 3D7, DAPI fluorescence, 100 nL, primary screen (AID 1184);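 also: parasites grown inside human red blood cells in medium with human serum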; settings: P. falciparum 3D7 growth, 3 d, higher = more signal
[13] = target: Homeobox protein Hox-A13 (Mus musculus) (UniProt Q62424); assay: disruptors of Hoxa13 oligonucleotide interaction – biochemical, fluorescence polarization, labeled oligonucleotide, primary screen (AID 1185); settings: Hoxa13:DNA binding, 15 min, higher = more signal, called active from +8 up or from −8 down
Homeobox protein Hox-A13 (Mus musculus), sequence (Q62424 whole entry, looked up): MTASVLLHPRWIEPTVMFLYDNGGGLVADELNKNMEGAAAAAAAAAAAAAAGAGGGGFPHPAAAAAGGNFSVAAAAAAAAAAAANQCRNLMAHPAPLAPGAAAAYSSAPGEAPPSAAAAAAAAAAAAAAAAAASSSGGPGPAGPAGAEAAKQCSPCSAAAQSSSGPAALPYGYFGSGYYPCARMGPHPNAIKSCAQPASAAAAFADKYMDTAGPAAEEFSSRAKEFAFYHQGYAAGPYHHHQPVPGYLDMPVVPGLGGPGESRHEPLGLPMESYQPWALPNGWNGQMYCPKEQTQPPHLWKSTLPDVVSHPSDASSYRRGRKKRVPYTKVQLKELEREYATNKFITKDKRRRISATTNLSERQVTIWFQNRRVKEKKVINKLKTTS

Dihydroorotate dehydrogenase (quinone), mitochondrial (Plasmodium falciparum (isolate 3D7)), sequence (Q08210 whole entry, looked up): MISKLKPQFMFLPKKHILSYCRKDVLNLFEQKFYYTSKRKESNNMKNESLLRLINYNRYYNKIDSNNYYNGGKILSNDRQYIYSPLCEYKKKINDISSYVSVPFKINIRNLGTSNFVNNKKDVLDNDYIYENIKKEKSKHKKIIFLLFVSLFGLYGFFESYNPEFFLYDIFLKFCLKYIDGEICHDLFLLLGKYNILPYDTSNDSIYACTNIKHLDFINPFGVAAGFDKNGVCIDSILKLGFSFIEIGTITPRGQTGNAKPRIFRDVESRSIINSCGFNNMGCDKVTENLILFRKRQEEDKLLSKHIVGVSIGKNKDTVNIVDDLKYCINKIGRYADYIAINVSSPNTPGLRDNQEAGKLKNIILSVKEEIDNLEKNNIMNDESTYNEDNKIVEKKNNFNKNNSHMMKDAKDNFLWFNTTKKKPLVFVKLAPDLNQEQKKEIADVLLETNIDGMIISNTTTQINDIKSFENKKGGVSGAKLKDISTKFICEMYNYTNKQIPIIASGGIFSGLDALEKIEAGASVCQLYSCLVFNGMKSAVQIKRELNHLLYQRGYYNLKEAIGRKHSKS
E3 ubiquitin-protein ligase XIAP (Homo sapiens), sequence (P98170 whole entry, looked up, the tested form may be a part): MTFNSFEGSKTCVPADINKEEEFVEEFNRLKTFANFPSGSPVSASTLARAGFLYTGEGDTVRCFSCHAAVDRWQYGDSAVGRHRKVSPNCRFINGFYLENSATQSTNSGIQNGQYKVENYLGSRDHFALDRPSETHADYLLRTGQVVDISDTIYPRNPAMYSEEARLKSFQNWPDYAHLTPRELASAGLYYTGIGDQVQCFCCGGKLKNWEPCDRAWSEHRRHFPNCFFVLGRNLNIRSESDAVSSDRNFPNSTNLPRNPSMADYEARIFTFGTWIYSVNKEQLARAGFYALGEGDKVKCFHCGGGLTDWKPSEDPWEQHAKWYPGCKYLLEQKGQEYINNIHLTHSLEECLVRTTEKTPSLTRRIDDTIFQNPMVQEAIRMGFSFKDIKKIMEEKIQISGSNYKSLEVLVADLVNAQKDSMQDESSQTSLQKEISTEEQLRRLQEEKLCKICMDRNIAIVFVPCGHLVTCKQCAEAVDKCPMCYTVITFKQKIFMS

| SMILES | z-score [1] | z-score [2] | z-score [3] | composite z-score [4] | z-score [5] | z-score [6] | z-score [7] | z-score [8] | z-score [9] | composite z-score [10] | composite z-score [11] | composite z-score (XIP peptide (Xip251-270)) | z-score [12] | z-score [13] |
| --- | --- | --- | --- | --- | --- | --- | --- | --- | --- | --- | --- | --- | --- | --- |
| COc1ccc(O[C@H]2C=C[C@@H](c3ccccc3)O[C@@H]2COC(=O)CCC(C)=NOCC[C@@H]2C=C[C@H](OC(C)=O)[C@@H](COC(C)=O)O2)cc1 | 0.453 | 1.51 (inactive) | 0.595 (inactive) | -0.64 (inactive) | -0.455 (inactive) | 0.893 (inactive) | 0.265 (inactive) | -0.0862 (inactive) | 0.485 | 0.388 | 0.543 (inactive) | 0.0553 | -0.703 | -4.08 (inactive) |
| CC(C)=CCCC(C)=CCON=C1C[C@@H](O)[C@@H](O)[C@@H]2[C@@H]3C(=O)N(C[C@@H]4CCCO4)C(=O)[C@@H]3CC[C@@H]12 | 0.502 | -0.242 (inactive) | -0.041 (inactive) | -0.111 (inactive) | -0.261 (inactive) | 0.348 (inactive) | 0.122 (inactive) | 0.511 (inactive) | 0.424 | -0.264 | 0.0561 (inactive) | 0.539 | 1.55 | 0.264 (inactive) |
| CC(C)CON=C1[C@H]2CCn3c(=O)n(-c4ccccc4)c(=O)n3[C@H]2[C@H](O)[C@@H]2O[C@H]12 | -0.771 | -0.813 (inactive) | -1.21 (inactive) | -0.422 (inactive) | -0.225 (inactive) | 0.0254 (inactive) | 0.276 (inactive) | 0.596 (inactive) | -0.822 | -0.032 | 0.142 (inactive) | 0.263 | -1.94 | -0.738 (inactive) |
| CC(C)(C)N1C(=O)[C@H]2[C@H]3[C@H](O)[C@H](O)CC(=NOCc4ccccc4)[C@@H]3CC[C@H]2C1=O | -1.74 | -0.245 (inactive) | -0.637 (inactive) | -1.36 (inactive) | 0.246 (inactive) | -2.23 (inactive) | -0.474 (inactive) | -0.0278 (inactive) | -1.34 | -0.0735 | 0.691 (inactive) | 0.779 | 0.281 | 1.12 (inactive) |
| C=CC[C@@H]1C=C[C@H](ON=C2c3cc(OC)ccc3O[C@H](c3cccc(OC)c3)[C@H]2O)[C@@H](CO)O1 | -1.38 | -0.903 (inactive) | -1.15 (inactive) | -0.726 (inactive) | 0.113 (inactive) | -0.7 (inactive) | 0.57 (inactive) | 0.741 (inactive) | -1.37 | -0.0834 | 0.0897 (inactive) | -0.479 | 0.888 | -5.69 (inactive) |
| CC(CCC(=O)OC[C@H]1O[C@H](C#Cc2ccccc2)C=C[C@@H]1Oc1ccc(C)cc1)=NOC[C@@H](O)[C@H]1O[C@@H]2OC(C)(C)O[C@@H]2[C@H]1O | -0.279 | 0.197 (inactive) | 0.134 (inactive) | -2.15 (inactive) | -0.324 (inactive) | 0.71 (inactive) | 0.844 (inactive) | 1.1 (inactive) | 0.0234 | -0.325 | 0.0901 (inactive) | -0.823 | -0.521 | -2.3 (inactive) |
| COC(=O)CC=C[C@@H](C)[C@@H](C=NO[C@H](C)c1cn([C@@H]2COC[C@H]2O)nn1)OC | -0.879 | -0.435 (inactive) | -0.179 (inactive) | -0.295 (inactive) | 0.666 (inactive) | 0.0782 (inactive) | 0.773 (inactive) | 0.878 (inactive) | -0.359 | -0.0206 | -0.107 (inactive) | 0.446 | 0.354 | 0.0624 (inactive) |
| C[C@H](c1ccccc1)N1C(=O)[C@H]2[C@@H]3C(=CC[C@H]2C1=O)C(=O)[C@H]1O[C@H]1[C@H]3O | -2.54 | -3.82 (inactive) | -8.01 (active) | -1.74 (inactive) | -0.993 (inactive) | -0.141 (inactive) | 0.144 (inactive) | 0.494 (inactive) | -5.33 | 0.288 | -0.584 (inactive) | 0.008 | -1.23 | -6.83 (inactive) |
| CC(=O)OC[C@H]1O[C@H](CCON=C[C@@H](C)[C@H](OCc2ccccc2)C(C)C)C=C[C@@H]1OC(C)=O | -0.374 | 0.604 (inactive) | -0.81 (inactive) | -0.64 (inactive) | 0.0039 (inactive) | -0.399 (inactive) | -0.983 (inactive) | -2.1 (inactive) | -0.429 | -0.215 | 0.72 (inactive) | 0.165 | -0.219 | -4.91 (inactive) |
| COc1ccc(-c2ccc3c(n2)CCCN3CC(O)CN2CCCc3nc(C)c(C)cc32)cc1 (centres undefined) | -0.671 | -1.75 (inactive) | -0.559 (inactive) | 1.18 (inactive) | 0.274 (inactive) | -0.256 (inactive) | 0.975 (inactive) | 0.65 (inactive) | -0.836 | 1.15 | 2.32 (inactive) | 0.79 | 0.618 | -9.12 (active) |
| CO[C@H]1COC(=O)[C@@H]2CCCN2C(=O)CC=C[C@@H](C)[C@H](OC)COC(=O)CC=C[C@@H]1C | 0.233 | -1.16 (inactive) | 0.89 (inactive) | -0.652 (inactive) | 0.696 (inactive) | -2.08 (inactive) | 1.04 (inactive) | 0.375 (inactive) | -0.395 | -0.137 | 0.371 (inactive) | 0.298 | 0.372 | -0.346 (inactive) |
